PI4K2A inh: qHTS for small molecular inhibitors of PI4K2A; activity change, negative = inhibition, % at 76.9 µM; Phosphatidylinositol 4-kinase type 2-alpha (Homo sapiens), Q9BTU6; 420,000 compounds, 0.13% hits; purified PI4K2A, ADP-Glo luminescence, 1 h; stronger effect = lower value; in the data active means activity change below about -50%; inconclusive means mostly about -30% to -49%;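 further: -100% = wells without enzyme as full effect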
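PI4K2A activity was measured by ADP-Glo luminescence: enzyme (4 ug/mL stock) and phosphatidylinositol (1.2 mM stock) in Tris pH 7.5/MgCl2/EGTA/Triton X-100 buffer were reacted with ATP (300 microM stock) for one hour at ambient temperature.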
CCT modulator: High-Throughput Screening for Modulators of Cytosolic Chaperonin Activity. purified chaperonin ATPase assay, HTRF ADP detection, 30 min. activity change, % (test concentration not listed), hits read low. 360,000 compounds, 0.3% hits. AID 651819, 2012; in the data active means activity change below about -30%
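TRiC (40 or 20 nM final, by batch activity) in 30 mM Tris pH 7.4, 100 mM KCl, 5 mM MgCl2, 1 mM DTT was treated with compound at 76 uM single dose, then 10 uM ATP, 30 min at 37 °C. ADP was read by HTRF Transcreener.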
Eya2 phos inh: qHTS Assay for Inhibitors of the Phosphatase Activity of Eya2. Protein phosphatase EYA2 (Homo sapiens), O00167. Potency, µM (highest dose often 76.9 µM), for the others: at the highest dose activity, negative = inhibition, actives largely listed as inhibitors. 330,000 compounds, 0.006% hits. recombinant Eya2, OMFP fluorescence dephosphorylation (OMFP is methylfluorescein phosphate); further: potency means the concentration at half of the fitted maximal effect
Target sequence (O00167 whole entry, looked up): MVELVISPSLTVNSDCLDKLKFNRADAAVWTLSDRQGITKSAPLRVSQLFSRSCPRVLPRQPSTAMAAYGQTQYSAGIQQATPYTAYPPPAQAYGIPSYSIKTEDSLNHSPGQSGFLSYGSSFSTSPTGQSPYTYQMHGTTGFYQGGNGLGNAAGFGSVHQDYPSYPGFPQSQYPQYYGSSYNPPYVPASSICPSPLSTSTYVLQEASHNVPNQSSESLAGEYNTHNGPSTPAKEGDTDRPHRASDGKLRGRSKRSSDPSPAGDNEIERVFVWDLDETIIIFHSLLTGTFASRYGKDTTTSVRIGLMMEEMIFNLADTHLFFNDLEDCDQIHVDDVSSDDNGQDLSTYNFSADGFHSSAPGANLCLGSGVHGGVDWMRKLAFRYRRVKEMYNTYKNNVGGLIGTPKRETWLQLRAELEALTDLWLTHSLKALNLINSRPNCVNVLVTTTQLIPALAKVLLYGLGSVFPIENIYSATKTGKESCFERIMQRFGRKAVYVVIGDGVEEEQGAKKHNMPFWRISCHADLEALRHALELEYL
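Eya2 (0.2 uM) preincubated 10 min at ambient with compound, then OMFP substrate added at 50 uM; 10 min reaction in 50 mM HEPES pH 7.5, 50 mM NaCl, 5 uM MgCl2, 0.05% BSA, 1 mM DTT. Fluorescence read at Ex 485/Em 525 nm.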
CtBP-E1A blk: qHTS Assay for Inhibitors of the CtBP/E1A Interaction | CtBP / adenovirus E1A interaction (AlphaScreen) | AlphaScreen GST-E1A/His-CtBP binding, 1536-well; stronger effect = lower value | activity change, % (no concentration beside the values) | 340,000 compounds, 0.49% hits | AID 651724, 2012
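Homogeneous bead-based format: GST-tagged E1A captured on glutathione donor beads, His-tagged CtBP on nickel acceptor beads; compounds precede bead addition by 2 h at 37 °C.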
Six1-Eya2 blk: qHTS Assay for Inhibitors of the Six1/Eya2 Interaction. activity change, % (concentration not given with the values). 360,000 compounds, 0.56% hits. AlphaScreen GST-Six1/His-Eya2 binding, biochemical; stronger effect = lower value. Homeobox protein SIX1 (Homo sapiens) + Protein phosphatase EYA2 (Homo sapiens), …
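AlphaScreen luminescence read after one hour at 37 °C in darkness. Pin-transferred compounds met GST-Six1 and His-Eya2 protein (5X stock 250 nM/500 nM) plus glutathione donor and Ni-chelate acceptor beads (5X, 50 ug/mL).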
The depositor's hits bear a star; ? = inconclusive; nt = no result shown; [ ] = dose if it differs, or a comment. Only some compounds are listed: those with a hit (about 0.97% of all), similar ones and a draw of the others. Unless noted, no stated cut-off is given here; in the data, active means activity change below about -65%; inconclusive means mostly about -30% to -63%; inactive means weaker than that. Unless noted, on the % scale 0 is the no-effect control and ±100 the full control effect.

SMILES	PI4K2A inh	CCT modulator	Eya2 phos inh	CtBP-E1A blk	Six1-Eya2 blk
Cc1nn(-c2ccccc2)c(N2CCCC2)c1/C=N/NC(=O)c1ccccc1O	-3.3	0.1	-0.1%	?	?
Clc1ccc(Oc2ccccc2)c2ncccc12	-1.0	1.9	-7.2%	0.2	6.5
CC1CC(=O)NN=C1c1ccc(NCC(C)(C)NCC(O)COc2cc(Cl)ccc2C#N)cc1 (configuration not stated)	0.3	nt	nt	nt	nt
CCCCc1nn2c(=O)cc(COC(=O)c3cccc(Cl)c3)nc2s1	2.2	nt	nt	nt	nt
O=C(N/N=C/c1ccc(OC(=O)c2ccccc2Cl)cc1)c1ccccn1	3.2	-1.4	3.9%	1.4	-7.7
COc1cc(-c2noc(C)n2)cc(OC)c1OC	-7.3	0.4	-23.2%	-0.6	-13.3
Nc1ccc(-c2nc3ccc(C(=O)O)cc3s2)cc1	-25.8	-0.7	-5.4%	-10.6	-10.7
O=C(O)c1ccc(Nc2cnc3ccccc3n2)cc1	-55.1*	-1.1	-28.3%	0.0	-16.0
O=C(CSc1cccc2cccnc12)N1CCCC1	-14.1	1.9	1.4%	-91.4*	-93.3*
O=C(CCC1N=C2c3ccccc3N=C(SCC(=O)NCC3CCCO3)N2C1=O)NCc1ccc(F)cc1 (configuration not stated)	3.8	-45.8*	4.3%	nt	-0.5
Cc1cc(C(=O)CCl)c(C)n1-c1cccc(S(=O)(=O)N2CCOCC2)c1	16.1	-4.1	3.9%	-91.4*	-68.5*
C/C(=N\NC(=O)c1cc(-c2cccnc2)nc2ccccc12)c1ccc(O)cc1O	0.7	-10.4	9.5%	-1.8	-73.8*
CCOC(=O)C1CCCN(S(=O)(=O)c2cc3c(cc2Br)CCN3C(=O)CC)C1 (configuration not stated)	-0.3	nt	nt	nt	nt
NC(=S)N=Nc1c(O)[nH]c2cc(F)c(F)cc12	-2.6	-1.5	-1.4%	-71.5*	-65.2*
Cc1ccc(C(=O)O/N=C(\N)c2ccccn2)c(C)c1	-84.8*	0.5	10.6%	-28.1	-14.6
Cc1cccc(S(=O)(=O)c2c(N)n(/N=C/c3ccccc3)c3nc4ccccc4nc23)c1	-2.1	-2.2	-1.6%	-9.9	4.6
Cc1ccc2[nH]c(=O)c(C3C(C#N)=C(N)Oc4c3ccc3cccnc43)cc2c1 (configuration not stated)	3.1	-3.9	-6.8%	-92.3*	?
O=C(/C=C\c1ccco1)Oc1cccc2cccnc12	-13.3	2.6	2.3%	-74.3*	-75.8*
Cn1cc(C(=O)C(=O)NCCc2ccccc2)c2ccccc21	3.4	-50.8*	20.2%	7.8	2.8
CCOC(=O)Cc1csc(NC(=O)c2cccs2)n1	-83.8*	0.7	-7.3%	0.9	-2.6
COc1ccc(NC(=O)C2(C)CCN2C(=O)C(C)C)cc1F (configuration not stated)	1.4	-35.6*	nt	-22.6	5.1
COc1ccc(-c2nc3ccccn3c2CN2CCN(c3ccccc3F)CC2)cc1	0.8	1.0	-18.1%	-15.7	-18.2
CCOc1ccccc1NC(=O)CNC(=O)Cc1ccccc1	3.2	-42.8*	11.3%	4.5	4.2
O=C(NCc1ccc(Cl)cc1)C1CCN(c2ncnc3c2nc2n3CCCCC2)CC1	-4.0	nt	nt	nt	nt
CC(=NNC(=O)c1ccncc1)c1ccc2ccccc2c1O	3.6	-11.7	nt	?	?
SMILES	PI4K2A inh	CCT modulator	Eya2 phos inh	CtBP-E1A blk	Six1-Eya2 blk
O=C(c1ccc2ncsc2c1)N1CCCCC1	9.5	-35.6*	9.5%	3.3	2.3
CN(C)c1ccc(/C=C/C=C2/SC(=S)N(c3ccccc3)C2=O)cc1	-21.6	-0.2	-2.3%	-65.8*	-68.7*
O=C(NN=Cc1ccccc1O)C1CC1	-0.4	-2.6	nt	?	?
CCCC12CN3CC(C)(CN(C1)C31CCCCC1)C2=O	-3.0	-48.0*	14.7%	-1.4	6.5
CCCC12CN3CC(C)(CN(C1)C31C(=O)Nc3ccc(C)cc31)C2=O (configuration not stated)	0.2	0.5	7.0%	-9.0	-1.1
COC(=O)c1ccccc1NC(=O)c1ccc2nc(Cc3ccccc3)oc2c1	-3.4	nt	nt	nt	nt
Cc1ccc(C)c(N(C)C(=O)CCNC(=O)Cn2cnc3ccccc3c2=O)c1	5.2	nt	nt	nt	nt
N=c1sccn1CC(=O)Nc1cccc2ccccc12	0.3	-121.9*	18.8%	-6.8	14.0
CCCCn1c(C)cc2c(c1=O)[C@H]1O[C@](CCCCN3C(=O)c4ccccc4C3=O)(Cc3ccccc31)O2	nt	nt	0.5%[15.4 µM]	nt	nt
CC1(C)OC2OC(C(=O)N/N=C/c3cc(Br)ccc3O)C3OC(C)(C)OC3C2O1 (configuration not stated)	4.3	-5.8	-0.1%	-89.7*	-82.4*
CCOC(=O)C1=C(C)OC2(O)c3ccccc3C(=O)C12O (configuration not stated)	-52.4*	0.1	2.8%	nt	-3.5
O=[N+]([O-])c1cc(Cl)c(O)c2ncccc12	-10.1	-0.9	-14.6%	-90.7*	-80.3*
O=[N+]([O-])c1cc(Cl)cc(/C=N\Nc2ccccn2)c1O	-2.5	-0.6	-23.9%	-87.3*	-94.7*
O=C(NCCc1c[nH]c2ccccc12)C(=O)c1c[nH]c2ccccc12	-2.3	-86.6*	-5.5%	nt	-25.3
O=C(NCCc1csc(-c2cccnc2)n1)c1ccc(F)c(F)c1	-4.3	nt	nt	nt	nt
Nc1cc2sc(-c3ccc(C(=O)O)cc3)nc2cc1Cl	-75.6*	2.0	-2.4%	2.6	-18.3
C=CCn1nc([N+](=O)[O-])nc1Sc1cccc2cccnc12	-6.8	-0.1	1.0%	-95.3*	-94.4*
CCC(C)(C)C(=O)N1CCc2cc(S(=O)(=O)N(C)Cc3ccco3)ccc21	-7.3	nt	nt	nt	nt
Cc1nc2cc(-c3ccsc3-n3c(C)ccc3C)[nH]n2c(=O)c1Cl	-27.7	-2.5	29.3%	?	-77.7*
CNC(=S)N/N=C/c1cc(Br)cc(Br)c1O	2.6	-10.5	-12.7%	-97.5*	-90.0*
Cc1ccc(-c2n[nH]c3c2C(c2cccs2)N(c2ccc(Cl)cc2)C3=O)cc1 (configuration not stated)	-7.4	nt	nt	nt	nt
Cc1ccc(NC(=O)CN2C(=O)COc3ccc(S(=O)(=O)N4CCCCCC4)cc32)cc1Cl	-6.4	nt	nt	nt	nt
O=C(NCCc1ccc(Cl)cc1)C(=O)c1c[nH]c2ccccc12	1.7	-2.9	9.0%	-3.1	5.8
O=C(c1ccc(OCCCc2cnc[nH]2)cc1)C1CC1	-0.7	nt	1.1%	nt	nt
